# Assay outcomes from PubChem.
# CBX7 AlphaScr: CBX7 inhibition, primary AlphaScreen | 66,000 tested, 1.1% active | O95931 | normalised signal (fraction of DMSO) (test concentration not listed) | AlphaScreen His6-CBX7 / biotin-H3K27me3 peptide binding; active compounds read low; in the data active means normalised signal below about 0.5
# Target sequence (O95931 whole entry, looked up): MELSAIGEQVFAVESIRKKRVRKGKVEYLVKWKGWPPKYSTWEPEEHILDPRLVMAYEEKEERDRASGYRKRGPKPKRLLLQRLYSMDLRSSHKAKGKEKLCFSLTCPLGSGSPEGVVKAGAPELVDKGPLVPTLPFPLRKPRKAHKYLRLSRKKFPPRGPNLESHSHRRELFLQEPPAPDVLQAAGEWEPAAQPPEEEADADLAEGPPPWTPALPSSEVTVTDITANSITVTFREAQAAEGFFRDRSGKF
# * hit, by the source's call; ! = not active in a repeat. This is one part of a sample in which hits are shown more often than they occur.
SMILES,CBX7 AlphaScr
O=C(NCCCN1CCN(Cc2ccccc2)CC1)c1ccc2c(c1)NC(=O)c1ccccc1S2,1.2
CCCC(=O)NCCc1nc2ccccc2n1CCC,1.1
COC(=O)c1c[nH]n2c(NC3CCCCC3)c(-c3ccc(Cl)cc3)nc12,0.71
COc1ccc(-c2cn(-c3ccc(F)cc3)c(=O)[nH]2)cc1,1
COc1ccc(CCNC(=O)C2CCN(S(=O)(=O)c3cccc4cccnc34)CC2)cc1OC,1
COc1ccc(CNc2oc(COc3cccc(C)c3)nc2C#N)cc1,0.67
CC(=O)Nc1ccc(Nc2nc(-c3ccccn3)cs2)cc1,0.061*
CN(C)CCNC(=O)c1cc(-c2ccccc2)nc2ccccc12,1
COc1ccc(-c2nnc(NC(=O)c3ccc(S(=O)(=O)N4CCOCC4)cc3)o2)cc1,0.52
O=C(CCc1ccccc1)NC(c1cccs1)c1cc(Cl)c2cccnc2c1O (stereo unspecified),0.45*
COc1ccc(OC)c(NC(=O)c2c(NCc3cccnc3)sc3c2CCCC3)c1,0.6
Cc1cc2nc(Cc3ccc(F)c(F)c3)c(=O)[nH]c2cc1C,1.1
Cc1cccnc1NC(c1ccccc1)c1ccc2cccnc2c1O (stereo unspecified),0.032*
CCN1CCCC1CNC(=O)CN1C(=O)COc2ccc(S(=O)(=O)N3CCOCC3)cc21 (stereo unspecified),1.1
O=C(NCc1cccnc1)C1CC(c2ccc(F)cc2)=NO1 (stereo unspecified),1.1
C=CCn1c(SCc2ccncc2)nc2cc(C(=O)N3CCOCC3)ccc2c1=O,1.1
CC(C)CN(CC(C)C)S(=O)(=O)c1ccc(C(=O)Nc2nnc(-c3ccc(Cl)s3)o2)cc1,0.86
Cc1cc(N2CCCCC2)nc2ccc(NC(=O)c3cccc(C(F)(F)F)c3)cc12,0.94
Cc1ccc(NC(=O)CSc2nnc(COc3ccccc3Cl)o2)cc1C,1.1
COc1cccc(-c2nc(-c3ccccc3)c(-c3cc([N+](=O)[O-])ccc3C)[nH]2)c1,0.47*
Cc1ccc(NC2c3ccccc3C(=O)N2c2ccc(Cl)cn2)cc1F (stereo unspecified),1.2
Cn1c(SCC(=O)NCc2ccc(F)cc2)nnc1-c1c[nH]c2ccccc12,1.1
CCN(CC)c1nc(-c2ccccc2)nc2ccccc12,1.1
C=CCN(CC=C)S(=O)(=O)c1ccc(C(=O)Nc2sc3c(c2C(=O)OC)CCN(C)C3)cc1,1.1
CCN(C(=O)CCc1nc(-c2ccc(C)cc2)no1)c1cc(OC)ccc1OC,1
SMILES,CBX7 AlphaScr
COc1ccc(N2Cc3cccc(C(=O)NC4CCCC4)c3C2=O)cc1,1.1
O=C(Nc1ncn[nH]1)c1ccccc1O,0.17*
CN(C(=O)Cc1nc(N)n[nH]1)C1(C(=O)Nc2ccccc2)CCCCC1,0.027*
COc1ccc(Nc2c(-c3ccccn3)nc3ccc(Cl)cn23)cc1,0.72
CCc1nnc(NC(=O)c2ccc(S(=O)(=O)N(CCC#N)CCC#N)cc2)o1,0.056*
O=C(CSc1nnnn1-c1ccc(Cl)cc1)Nc1ccccc1Cl,0.86
CCOC(=O)N1CCC(NC(=O)c2cccc3c2C(=O)N(c2ccc(OC)cc2)C3)CC1,0.47*
Cc1ccccc1Nc1nc(-c2c(C)nc3ccccn23)cs1,0.88
CC(=O)N1CCc2cc(S(=O)(=O)NCc3ccc(F)cc3)ccc21,1
COc1cc(-c2nc(-c3ccccc3)c(-c3ccccc3)[nH]2)ccc1O,1.1
COc1ccc(NCC(O)Cn2c(C)c(C)c3ccccc32)cc1 (stereo unspecified),0.56
c1ccc2cc(-c3csc(Nc4ccc5c(c4)OCO5)n3)ccc2c1,0.5*
Cc1c(C)n(CC(O)CNCCO)c2ccccc12 (stereo unspecified),0.92
COc1ccc(CCNc2oc(COc3ccc(C)cc3)nc2C#N)cc1OC,0.48*
CCN(CC)c1ccc(Nc2nc(-c3c(C)nc4ncccn34)cs2)cc1,0.33*
CN(C)CCNC(=O)c1ccc2c(c1)N(Cc1ccccc1)C(=O)c1ccccc1S2(=O)=O,1.1
CCn1c(=N)n(CC(=O)c2ccc(Cl)c(Cl)c2)c2ccccc21,1
COc1ccccc1Nc1cc(C(=O)NCCCN(CC(C)C)CC(C)C)c2ccccc2n1,1.4
CCc1ccccc1N(C)C(=O)Cn1ncc2c1-c1ccccc1OC2,0.82
CCCCC(=O)Nc1c2c(nc3c1CCC3)CCCC2,1
Cc1ccc2cc(CCNC(=O)CCc3ccccc3)c(=O)[nH]c2c1,1.1
O=C(CSc1nnnn1-c1ccccc1)Nc1ncccn1,0.13*
Cc1ccc(-c2cc3c(n2-c2ccccc2)CC(C)(C)CC3=O)cc1,0.95
O=S(=O)(c1ccc(-c2csc(Nc3ccc4c(c3)OCO4)n2)cc1)N1CCCCC1,0.84
COc1ccc(-c2noc(N(C)CC(=O)Nc3ccccn3)n2)cc1,1
SMILES,CBX7 AlphaScr
Cn1c(CNc2cc(Cl)ccc2Cl)nc2ccccc21,1
Cc1cc2nc(-c3ccc(NC(=O)c4ccccc4)cc3)oc2cc1C,1.5
COc1ccc(S(=O)(=O)NCCc2c(C)[nH]c3ccc(C)cc23)cc1,0.45*
CCN(CC)S(=O)(=O)c1ccc(C(=O)Nc2nnc(-c3cccs3)o2)cc1,0.73
OC(c1ccc(Cl)cc1)(c1ccc(Cl)cc1)c1cccnc1N1CCCCC1,1.1
COc1ccc(-c2cc(C(=O)NC(C)c3ccccc3)no2)cc1OC (stereo unspecified),0.94
CCCCOc1ccc(-c2nc3ccccc3c(C(=O)O)c2C)cc1,1
COc1ccc(-c2n[nH]c(C)c2-c2ccc3c(c2)OCCCO3)c(O)c1,0.45*
CC(C)=CCc1c(C)nc2ccccc2c1C(=O)O,0.99
CCc1ccccc1NC(=O)Nc1ccc2snnc2c1,1.1
CCN(CC)CCNc1ccc2nnc(-c3ccc(F)cc3)n2n1,1.1
COC(=O)c1cc2ccsc2n1CC(=O)N1CCCc2ccccc21,1.1
COCCCNC(=O)c1ccc2c(c1)N(Cc1c(F)cccc1Cl)C(=O)CS2,0.98
CC1CN(Cc2cn3c(-c4cccc(Br)c4)nnc3s2)CC(C)O1 (stereo unspecified),0.96
COc1ccccc1CNC(=O)C1C2C=CC3(CN(Cc4cccs4)C(=O)C13)O2 (stereo unspecified),1.1
CCN(CCCNC(=O)C1CCN(c2nc3ccc(OC)cc3s2)CC1)c1ccccc1,0.84
CC(NS(C)(=O)=O)C(c1cccs1)N1CCN(C)CC1 (stereo unspecified),1
CCOC(=O)c1sc2nc(C)n(CC(=O)Nc3cccc(C)c3)c(=O)c2c1C,0.97
Cc1ccc(Nc2c(-c3ccccc3)nc3ccccn23)cc1,0.98
C1=CC2=C(CO1)OCc1c2[nH]c2ccc3ccccc3c12,0.43*
O=C(CC(Sc1cccc2cccnc12)c1ccc(F)cc1)c1cccs1 (stereo unspecified),0.0063*
Cc1n[nH]c(C)c1CCCCCCOc1ccc(F)cc1,1
Cc1ccc(S(=O)(=O)Nc2ccccc2CNc2c(C)cccc2C)cc1,1
CC(C)Cc1ccc(-c2csc(Nc3ccc4c(c3)OCO4)n2)cc1,0.19*!
COc1ccc(-c2csc(Nc3cccc(O)c3)n2)cc1OC,0.87
COc1cccc(OCC(O)CN2CCC(C)CC2)c1 (stereo unspecified),0.98
Brc1ccc(Nc2nc(-c3ccc(Br)cc3)cs2)cc1,0.66
CCC1Oc2ccc(C)cc2N(CC(=O)NCCCN2CCCC2)C1=O (stereo unspecified),1
COc1ccc(NC2c3ccccc3C(=O)N2c2ccc(C)cn2)cc1OC (stereo unspecified),0.94
CC1CCCN(S(=O)(=O)c2ccc3[nH]c(=O)cc(C(=O)NC4CCCC(C)C4C)c3c2)C1 (stereo unspecified),0.97
